Consider 65 molecules from PubChem BioAssay AID2675 (National Center for Advancing Translational Sciences (NCATS), 2010).

Molecules are shown by their SMILES. Screen size: about 280,000 compounds; about 100 (0.036%) were called active. Inconclusive results (about 11%) are left out. Calls follow the shape of the dose curve; as a rule, active = well fitted inhibition curve with a large enough effect in the signal ratio, with a control signal flat (not every such curve was filed as active); inconclusive = small, poorly fitted or top-dose-only effect, or effect the other way, or a change in a side signal; inactive = no such curve, though single readings can be large or run the other way; the % refers to the signal ratio. The list comes from a sample in which actives are over-represented; it also holds similar structures and randomly drawn compounds.
% is scaled to controls: 0 for no effect and ±100 for the full control effect; potency is read from the fitted curve at half-maximal effect.

Chain of Muscleblind-like protein 1 (Homo sapiens) (Q9NR56 whole entry, looked up): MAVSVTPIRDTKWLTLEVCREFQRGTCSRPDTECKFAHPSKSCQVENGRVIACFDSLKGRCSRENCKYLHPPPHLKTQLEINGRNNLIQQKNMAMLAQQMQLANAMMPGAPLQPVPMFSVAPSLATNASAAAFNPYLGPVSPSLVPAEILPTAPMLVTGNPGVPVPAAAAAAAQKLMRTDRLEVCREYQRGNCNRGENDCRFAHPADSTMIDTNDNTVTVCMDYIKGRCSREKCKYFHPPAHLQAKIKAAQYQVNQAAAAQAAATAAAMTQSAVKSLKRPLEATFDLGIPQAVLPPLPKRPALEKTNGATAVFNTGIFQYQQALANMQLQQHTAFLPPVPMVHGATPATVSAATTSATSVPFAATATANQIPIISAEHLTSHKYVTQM

This assay concerns the target Muscleblind-like protein 1 (Homo sapiens) (UniProt Q9NR56). Description: qHTS Assay for Inhibitors of MBNL1-poly(CUG) RNA binding. To be noted: TR-FRET MBNL1-His/biotin-(CUG)12 binding, 665/545 ratio; series mostly up to 57.5 µM; activity change, negative = inhibition: at the top concentration. From the text:
NIH Chemical Genomics Center [NCGC] NIH Molecular Libraries Probe Production Centers Network [MLPCN] MLPCN Grant: R03 MH087421-01 Assay Submitter (PI): Charles Thornton NCGC Assay Overview: Expanded CTG repeats in the 3' untranslated region of the DM protein kinase (DMPK) gene causes type I myotonic dystrophy (DM1). DM1 is a multi-systemic disease with a prevalence of 1/7000. Clinical features include myotonia, progressive muscle weakness and wasting, cardiac arrhythmia, insulin resistance, hypersomnolence, cataracts, and other symptoms. The pathogenic effect of expanded CTG repeats stems from deleterious effects of the mutant transcript. CUGexp mRNA accumulates in nuclear foci and sequesters proteins of the muscleblind family, of which MBNL1 is the most common family member in skeletal muscles. The binding interaction between MBNL1 and CUGexp tracts leads to deregulation of alternative splicing and is therefore a key molecular step in the pathogenesis of DM1. To target this binding interaction, we optimized a protein-RNA binding assay in 1536-well format for identification of small molecule inhibitors of biotinylated (CUG)12 and his-tagged MBNL1 binding. Protein-RNA complex of MBNL1-His and Biotin-(CUG)12 captures the detection reagents terbium-labeled anti-His antibody and streptavidin conjugated XL665. This brings the terbium label within close proximity to XL665 to allow time-resolved fluorescence resonance energy transfer (TR-FRET). Inhibitors of MBNL1-(CUG)12 binding will disrupt TR-FRET.
NCGC Assay Protocol Summary: This is a TR-FRET binding assay with MBNL1-His and Biotin-(CUG)12 RNA. The assay uses a ratiometric measurement. In the presence of MBNL1-(CUG)12 complex, the excitation energy is transferred to the XL665 acceptor label, causing emission at 665nm, while the 545nm donor signal […]. Data were normalized to the controls for basal activity (buffer only) and 100% activity (with MBNL1-(CUG)12). […] The final titration was 92 nM to 58 uM. (3) Add 1 ul of terbium labeled anti-His antibody (0.055 ng/ul final concentration) (4) Add 1 ul of streptavidin-XL665 (5 nM final concentration) (5) Incubate 60 min at room temperature (6) Detect the assay plate in a EnVision plate reader (PerkinElmer) with Ex=340 nm, Em1=665 nm and Em2=545 nm. Keywords: mytonic dystrophy type I, DM1, muscleblind like 1, MBNL1, CUG expansion, protein-RNA binding inhibitor, high throughput screening, MLSMR, MLSCN, NIH Roadmap, qHTS and NCGC
On the technique in general: Quantitative high-throughput screening tests each substance at several concentrations.
In the case of `CC(C)c1ccc(S(=O)(=O)N2CCN(C(=O)c3ccc(N4CCCC4)c([N+](=O)[O-])c3)CC2)cc1`, the “activity change, negative = inhibition” value is -3.33% (inactive).
Regarding `COc1ccc(Cc2n[nH]c(=S)n2NC(=O)Nc2ccc(C)cc2)cc1`, the Potency was 25.1 µM (active).
Consider `CC(=O)N1CCOc2ccc(S(=O)(=O)N3CCN(c4cccc(C(F)(F)F)c4)CC3)cc21`, for which the “activity change, negative = inhibition” value was -1.07% (inactive).
Turning to `COc1cc(C(=O)NCc2ccncc2)cc(Br)c1OCc1ccccc1`, the “activity change, negative = inhibition” value was 3.45% (inactive).
Regarding `CCc1ccc(/C=N/NC(=O)c2nnn(-c3nonc3N)c2CN2CCc3ccccc32)cc1`, the “activity change, negative = inhibition” value is 1.76% (inactive).
As to `COc1ccc(CN(C)C(=O)Cc2ccsc2)c(OC)c1OC`, the “activity change, negative = inhibition” value was 0.57% (inactive).
For the molecule `O=C(NCc1cccc(Cl)c1)C1CCC(=O)N(C2CC2)C1` (stereo not given), the “activity change, negative = inhibition” value was -9.91% (inactive).
Same read-out and setting: the result for `Cc1ccc(C)c(N2CCN(C(=O)CCCn3c(=O)c4cccn4c4cccnc43)CC2)c1` reads -1.23% (inactive); that for `Cc1ccc(-c2noc(C3CCCN(C(=O)c4cccc(Cl)c4)C3)n2)o1` (stereo not given), 2.29% (inactive); that for `C=CCNc1nc(N)c([N+](=O)[O-])c(NC2CCCCC2)n1`, -5.63% (inactive).
On to `CN(CC1CCCO1)S(=O)(=O)c1ccc(C(=O)Nc2ccc(F)cc2)cc1` (stereo not given), for which the “activity change, negative = inhibition” value is -7.38% (inactive).
`COc1ccc(NC(=S)NCCNC(C)=O)cc1`: the “activity change, negative = inhibition” value is -8.99% (inactive).
As to `COC(=O)c1ccc(CN2CCCC(C(=O)Nc3cccc(-n4cnnn4)c3)C2)cc1` (stereo not given), the “activity change, negative = inhibition” value was -5.86% (inactive).
The same measure, in the same setting: the result for `COc1ccc(CCNCc2c(-c3ccccc3)n(C)c3ccccc23)cc1` reads -10.3% (inactive); that for `CC1CCN(C(=S)NC(=O)c2ccccc2Br)CC1`, -1.98% (inactive); that for `CC(=O)N1CCN(c2ccccc2NC(=S)NC(=O)c2cc3ccccc3o2)CC1`, 4.92% (inactive).
Regarding `CC1CN(C(=S)Nc2ccccc2F)CC(C)O1` (stereo not given), the “activity change, negative = inhibition” value was 5% (inactive).
On the same count and under the same terms, the result for `Cc1cc(=O)oc2c(C)c(OC(C)C(=O)NC3CCN(Cc4ccccc4)CC3)ccc12` (stereo not given) reads -6.34% (inactive); that for `CCOc1ccc(NC(=O)c2nc(SCC)ncc2Cl)cc1`, -14.6% (inactive).
On to `Cc1ccc(CS(=O)(=O)CCC(=O)NCc2ccc(F)cc2)cc1`, for which the “activity change, negative = inhibition” value was -2.74% (inactive).
Turning to `COc1ccc(CSc2nnnn2-c2ccc(O)cc2)cc1F`, the “activity change, negative = inhibition” value is -0.34% (inactive).
`Cc1c(C)c2ccc(OCC(=O)N3CCN(c4cccc(Cl)c4)CC3)cc2oc1=O`: the “activity change, negative = inhibition” value was 2.33% (inactive).
For `COc1ccc(N2CCN(S(=O)(=O)CCNC(=O)C34CC5CC(CC(C5)C3)C4)CC2)cc1`, the “activity change, negative = inhibition” value is 3% (inactive).
As to `Cc1cc(=O)[nH]c(Nc2cccc(Br)c2)n1`, the “activity change, negative = inhibition” value was -10% (inactive).
As to `Cc1cc(C)c(NC(=O)CN2CCCCCC2)c(C)c1`, the “activity change, negative = inhibition” value is -20.5% (inactive).
Regarding `Cc1[nH]c(C)c(S(=O)(=O)N2CCN(c3cccc(C(F)(F)F)c3)CC2)c1C(=O)N1CCCCC1`, the “activity change, negative = inhibition” value was -1.53% (inactive).
For `C[C@H](NC(=O)[C@@H]1Cc2ccccc2CN1C(=O)OC(C)(C)C)C(=O)NC1CCCC1`, the “activity change, negative = inhibition” value was 0.26% (inactive).
Consider `O=C(c1ccccc1)N1N=C(c2ccccc2O)CC1c1ccc(Br)cc1` (stereo not given), for which the “activity change, negative = inhibition” value is -12.2% (inactive).
On to `Nc1nc(Nc2ccccc2F)nc(NC2CCCCC2)c1[N+](=O)[O-]`, for which the “activity change, negative = inhibition” value is -5.13% (inactive).
Turning to `Cc1ccccc1C(=O)N1CCN(c2ccc(NC(=O)c3cccs3)cc2)CC1`, the “activity change, negative = inhibition” value was -3.93% (inactive).
For `CCCCCN(C(=O)CCC(=O)OCC(=O)NCc1ccc(OC)cc1)c1c(N)n(CCCC)c(=O)[nH]c1=O`, the “activity change, negative = inhibition” value was -3.21% (inactive).
The same measure, in the same setting: in the case of `CCOc1ccc(NC(=O)CCCCCN2C(=O)[C@@H]3Cc4ccccc4CN3C2=O)cc1` it was 4.13% (inactive).
In the case of `COc1ccc(C(=O)c2c(C)c(CCC#N)n3ccccc23)c(OC)c1`, the “activity change, negative = inhibition” value is 15.2% (inactive).
Regarding `C[C@H]1[C@H]2c3nc4ccccc4n3C[C@H]1ON2C1CCCCC1`, the “activity change, negative = inhibition” value was -0.651% (inactive).
Take `CCOC(=O)C1(CCOC)CCN(Cc2cc3ccccc3s2)CC1`: the “activity change, negative = inhibition” value is -6.13% (inactive).
Same read-out and setting: in the case of `CCCOc1ccc(C2=CSC3=NCCN23)cc1Cl` it was -1.02% (inactive); in that of `CC(=O)N1c2ccc(S(=O)(=O)N3CCC(C(=O)N4CCN(c5ccccc5)CC4)CC3)cc2CC1C` (stereo not given), -1.97% (inactive).
The same measure, in the same setting: in the case of `COc1ccc(CN(C)C(=O)c2cc(-c3ccc(C)cc3C)nc3ccccc23)c(OC)c1OC` it was -0.265% (inactive); in that of `CCCC(=O)N1CCN(c2nnc(-c3ccc(C)cc3)c3ccccc23)CC1`, 15% (inactive).
`COc1cccc(CN(C)CC(O)COC(c2ccccc2)c2ccccc2C)c1` (stereo not given): the “activity change, negative = inhibition” value is -1.85% (inactive).
In the case of `CCCCn1c(-c2cccc(C)c2)nc2cc3[nH]c(=O)c(C(C)C)nc3cc21`, the “activity change, negative = inhibition” value is 24.5% (inactive).
On the same count and under the same terms, in the case of `O=C(NCCCO)c1cc2c([nH]c3ccccc32)c(-c2ccc(F)cc2)n1` it was -3.77% (inactive); in that of `COc1cccc(C(=O)N/N=C(\C)c2cccc(NC(=O)c3ccc(F)cc3)c2)c1OC`, -0.886% (inactive); in that of `O=C1OC2(CCCCC2)CC2=C1C1O[C@](c3ccsc3)(Cc3ccccc31)O2`, -2.14% [at 11.5 µM] (inactive).
With `CCc1ccc(NC(=O)CN2CCC(C(=O)c3ccc(OC)cc3)CC2)cc1`, the “activity change, negative = inhibition” value was 2.27% (inactive).
Take `COc1cccc(NC(=O)Cn2cnc3sc(C)c(S(=O)(=O)N4CCN(C)CC4)c3c2=O)c1`: the Potency is 31.6 µM (active).
Take `Cc1ccc2nc(-c3ccncc3)cc(C(=O)Nc3ccncc3)c2c1`: the “activity change, negative = inhibition” value was 20.1% (inactive).
On the same count and under the same terms, in the case of `Cc1[nH]c2ccccc2c1C(=O)CN1CC(C)CC(C)C1` (stereo not given) it was -2.63% (inactive); in that of `COc1ccccc1CCNC(=O)c1c(C)nn(CC(C)C)c1Cl`, 2.7% (inactive).
On the same count and under the same terms, in the case of `CC1(C(=O)NNC(=S)NCC2CCCO2)CC1(Cl)Cl` (stereo not given) it was 3.47% (inactive); in that of `Cc1cc(Cl)ccc1C(=O)C1CCCN(C(=O)c2nonc2C)C1` (stereo not given), 0.612% (inactive).
Take `COc1ccccc1N1CCN(S(=O)(=O)CCNC(=O)c2ccc(OC(C)C)cc2)CC1`: the “activity change, negative = inhibition” value is 1.83% (inactive).
Consider `Cc1cc(C)c(SCCc2ccncc2)c(C)c1`, for which the “activity change, negative = inhibition” value was 0.435% (inactive).
`COc1ccc(CC(=O)N/N=C/c2cc([N+](=O)[O-])cc(Br)c2O)cc1`: the “activity change, negative = inhibition” value was -0.176% (inactive).
Same read-out and setting: in the case of `O=C(C1CCC(=O)N(C2CC2)C1)N1CCN(c2ccc(Cl)cc2)CC1` (stereo not given) it was -0.926% (inactive); in that of `CC(=O)N1c2ccc(S(=O)(=O)NCCC(=O)N(C)C3CCCCC3)cc2CC1C` (stereo not given), -7.41% (inactive).
Take `Cc1ccc2sc(N(CCN(C)C)C(=O)/C=C/c3cccs3)nc2c1C`: the “activity change, negative = inhibition” value was -2.08% (inactive).
On the same count and under the same terms, in the case of `COc1cccc(Cn2cc(/C=N/NC(=O)c3cc(O)cc(O)c3)c3ccccc32)c1` it was 11.8% (inactive).
With `Cc1ccc(OCC(=O)Nc2ccc(C(=O)O)cc2NC(=O)COc2ccc(C)c(C)c2)cc1C`, the “activity change, negative = inhibition” value was 6.17% (inactive).
For `CCCn1c(C2CCCN2c2nc(-c3ccc(OC)cc3)cs2)nc2ccccc21` (stereo not given), the “activity change, negative = inhibition” value is 46.7% (inactive).
Still for that read-out and setting: in the case of `COc1cccc(C(=O)Nc2ccc(N3CCN(C(=O)c4ccco4)CC3)cc2)c1` it was -4.34% (inactive); in that of `CCC(C)[C@H](NC(=O)N1CCn2c1nc1ccccc12)C(=O)NCc1ccc(OC)cc1` (stereo not given in full), -2.53% (inactive).
Same read-out and setting: in the case of `Cc1nnc(NC(=O)C(c2ccccc2)c2ccccc2)s1` it was 1.22% (inactive); in that of `CCC(=O)c1cn(CCOc2ccccc2OC)c2ccccc12`, 2.83% (inactive).
For `COc1cccc(CCNC(=O)c2cccc(NC(=O)C3=C(C)OCCS3)c2)c1`, the “activity change, negative = inhibition” value is -1.35% (inactive).
